Screens deposited in PubChem by National Center for Advancing Translational Sciences (NCATS).
Giardia FBPA inh-1: blocks Giardia fructose-bisphosphate aldolase activity; A8B2U2; purified Giardia FBPA; Potency, µM (highest dose often 59.6 µM), inactives show at the highest dose activity, negative = inhibition, hits mostly inhibitors; actives 0.71% (n = 290,000); AID 2451; further: potency means the concentration at half of the fitted maximal effect; nearly all actives have a fitted effect of over 55% in size
Target sequence (A8B2U2 whole entry, looked up): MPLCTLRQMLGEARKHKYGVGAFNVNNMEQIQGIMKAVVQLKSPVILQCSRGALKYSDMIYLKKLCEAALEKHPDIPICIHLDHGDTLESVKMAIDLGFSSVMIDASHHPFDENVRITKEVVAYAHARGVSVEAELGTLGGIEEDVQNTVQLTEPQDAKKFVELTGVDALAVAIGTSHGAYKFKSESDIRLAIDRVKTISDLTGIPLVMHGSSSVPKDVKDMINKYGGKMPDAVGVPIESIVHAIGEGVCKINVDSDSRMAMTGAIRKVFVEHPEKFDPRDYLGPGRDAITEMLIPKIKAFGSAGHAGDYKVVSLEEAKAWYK
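40 nM FBPA preincubated 10 min at RT with compound (up to 57.5 uM final), then substrate plus GAPDH/TPI/NAD/arsenate coupling and diaphorase/resazurin added. Fluorescence read after 20 min at RT, 525/598 nm.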
HCV inhibitor: HCV inhibition; Potency, µM (titrated, usually from 41.8 µM), for inactives: at the top dose activity change, negative = inhibition, actives largely listed as inhibitors; Huh7.5.1 HCVcc-Cre infection, luciferase reporter, 44 h; actives 3.4% (n = 340,000); further: potency means the concentration at half of the fitted maximal effect
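Infectious HCV cell culture screen: compound-treated cells (1,000/well, pre-plated 4 h) are infected with HCVcc-Cre at roughly 0.5 moi and grown 44 h. Infection is quantified by luciferase signal after 15 min substrate incubation at room temperature.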
HCMV antiviral: inhibitors of human cytomegalovirus | HFF cells, HCMV-luciferase reporter, 72 h; stronger effect = lower value | actives 4.5% (n = 410,000) | activity change, negative = inhibition, % at 57.5 µM; in the data active means activity change below about -60%; inconclusive means no clear call, values can overlap the other calls; inactive means above about -39%
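Human foreskin fibroblasts infected with luciferase-reporter HCMV at MOI 1 PFU/cell, compounds at two doses. Luciferase measured 72 h post infection; normalized to buffer-only basal and Salinomycin (10uM) controls.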
FMDV inh: foot and mouth disease virus antiviral activity. actives 1.2% (n = 410,000). FMDV antiviral cell-based qHTS. Potency, µM (series often up to 57.9 µM), without a hit: at the highest dose activity change, negative = inhibition, usual class: inhibitors; calls by dose curve; tested in HEK293T cells; further: read-out not given here; potency means the concentration at half of the fitted maximal effect; nearly all actives have a fitted effect of over 45% in size
Lassa entry inh: blocks Lassa virus binding to or entry into cells | Lassa virus pseudotype entry inhibition, cell reporter | Potency, µM (highest dose often 37.9 µM), for inactives: at the top dose activity change, negative = inhibition, most hits filed as inhibitors | actives 1.2% (n = 300,000); calls by dose curve; tested in HEK293 cells; further: potency means the concentration at half of the fitted maximal effect; nearly all actives have a fitted effect of over 50% in size
MARV entry inh: Marburg virus entry inhibition | Marburg virus pseudotyped entry inhibition, cell reporter | Potency, µM (doses to about 37.8 µM), inactives show at the top dose activity change, negative = inhibition, hits mostly inhibitors | actives 1.8% (n = 300,000); calls by dose curve; tested in HEK293 cells; further: potency means the concentration at half of the fitted maximal effect
Giardia growth: inhibitors of Giardia lamblia growth. shares compounds with Giardia FBPA inh-1. Giardia lamblia trophozoite growth inhibition. Potency, µM (top dose mostly 57.5 µM), for the others: at the highest dose activity change, negative = inhibition, actives largely listed as inhibitors. actives 5% (n = 1,500);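 further: potency means the concentration at half of the fitted maximal effect; trophozoites exposed to compound for 48 h at 37 °C; nearly all actives have a fitted effect of over 70% in size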
Mammal cell tox: counter-screen for Giardia aldolase inhibitors: mammalian cell toxicity; Potency, µM (titrated, usually from 57.5 µM), inactives show top-dose viability change, negative = toxicity, usual class: inhibitors; actives 4% (n = 1,500); shares compounds with Giardia FBPA inh-1; AID 2786; mammalian cell viability counter-screen, qHTS;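 further: Chinese hamster ovary cells used as mammalian cytotoxicity surrogate; viability measured as cellular ATP by luminescence; potency means the concentration at half of the fitted maximal effect; compound exposure lasted 48 h before reading; nearly all actives have a fitted effect of over 60% in size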
Giardia FBPA inh-2: confirmation of Giardia fructose-bisphosphate aldolase inhibitors | shares compounds with Giardia FBPA inh-1 | purified Giardia aldolase enzyme activity, qHTS | Potency, µM (titrated, usually from 57.5 µM), inactives show at the top dose activity change, negative = inhibition, usual class: inhibitors | actives 5% (n = 1,500); further: potency means the concentration at half of the fitted maximal effect; nearly all actives have a fitted effect of over 45% in size
Rabbit aldolase: blocks rabbit muscle aldolase in Giardia aldolase selectivity test. shares compounds with Giardia FBPA inh-1. Rabbit muscle FBPA enzyme inhibition, selectivity counter-screen. Potency, µM (series often up to 57.5 µM), inactives show top-dose activity, negative = inhibition, most hits filed as inhibitors. actives 4% (n = 1,500). AID 2794; further: potency means the concentration at half of the fitted maximal effect; nearly all actives have a fitted effect of over 60% in size
Target sequence (P00883 whole entry, looked up): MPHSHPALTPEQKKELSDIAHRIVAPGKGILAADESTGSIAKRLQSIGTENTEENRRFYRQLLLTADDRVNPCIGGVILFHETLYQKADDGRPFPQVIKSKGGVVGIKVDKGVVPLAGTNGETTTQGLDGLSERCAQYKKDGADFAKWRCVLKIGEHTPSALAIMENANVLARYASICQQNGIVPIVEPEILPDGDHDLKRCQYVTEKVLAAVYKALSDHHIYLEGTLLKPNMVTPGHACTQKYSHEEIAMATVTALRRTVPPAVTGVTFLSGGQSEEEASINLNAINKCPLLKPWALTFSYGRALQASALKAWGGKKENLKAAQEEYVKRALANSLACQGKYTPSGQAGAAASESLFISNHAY
GAPDH counter: counter-screen for Giardia aldolase inhibitors: GAPDH coupling enzyme. shares compounds with Giardia FBPA inh-1. GAPDH coupling enzyme counterscreen, biochemical, qHTS. Potency, µM (titrated, usually from 57.5 µM), for the others: at the top dose activity change, negative = inhibition, most hits filed as inhibitors. actives 6% (n = 1,500); further: potency means the concentration at half of the fitted maximal effect; nearly all actives have a fitted effect of over 55% in size
* = called active by the depositor; ? = inconclusive; nt = no result shown; [ ] = remark or other dose. Sampled rows, rich in hits. Any-hit rate of the full collection: about 8.3%. Unless noted, the call rests on the fitted dose curve; in most records, active means well fitted curve in the direction sought with a large enough effect; inconclusive means small, poorly fitted or top-dose-only effect, or another doubt; inactive means no such curve, though single readings can be large; an effect the other way counts as inactive or inconclusive. On the % scale 0 is the no-effect control and ±100 the full control effect.

SMILES	Giardia FBPA inh-1	HCV inhibitor	HCMV antiviral	FMDV inh	Lassa entry inh	MARV entry inh	Giardia growth	Mammal cell tox	Giardia FBPA inh-2	Rabbit aldolase	GAPDH counter
CCN(CC)S(=O)(=O)c1ccc(C)c(NC(=O)CNCCN(C(C)C)C(C)C)c1	14µM*	2%	-28	3%	nt	nt	24%	13%	7%	3%	12%
COc1cccc(COCC(O)Cn2cnc3cc(C)c(C)cc32)c1 (centres undefined)	20µM*	-18%	-12	?	3%	4%[46.1 µM]	0%[10.4 µM]	10%	-3%	-8%	-8%
CCN(CC)c1ccc2c(C)c(Cl)c(=O)oc2c1	18µM*	-14%	0	2%	?	?	-3%	-1%	-1%	9%	-2%
Oc1c(C(Nc2ccccn2)c2cccnc2)cc(Cl)c2cccnc12 (centres undefined)	-28%	?	2	-25%	?	?	nt	nt	nt	nt	nt
COc1ccc(NC(=O)C(NCC(C)C)c2ccccc2)cc1Cl (centres undefined)	14µM*	?	?	3%	22%	-19%[46.1 µM]	?	2%	8%	20%	2%
COc1ccc(-c2cn3c(C)c(C(=O)NCCN4CCOCC4)sc3n2)cc1	-10%	?	126	-5%	3%	6%	nt	nt	nt	nt	nt
CCOc1ccc(S(=O)(=O)N2CCN(S(=O)(=O)c3ccc(C(C)=O)cc3)CC2)cc1	1%	16%	6	-15%	20%	17%[46.1 µM]	nt	nt	nt	nt	nt
CC1=C(C(=O)Nc2ccc(Cl)cc2)C(c2ccccc2)n2ncc(C(=O)Nc3ccccc3)c2N1 (centres undefined)	nt	nt	13	-14%	?	?	nt	nt	nt	nt	nt
CCCN(C(=O)CCc1nc(-c2ccc(OC)cc2)no1)c1ccccc1F	nt	nt	-26	?	?	-5%[46.1 µM]	nt	nt	nt	nt	nt
O=C(Nc1nnc(-c2ccncc2)o1)c1ccccc1	16µM*	13%	4	62%	8%	5%[46.1 µM]	8.9µM*	2%	3%	-3%	-4%
CN1C(=O)C(C(Nc2ccccc2)c2ccc(Br)cc2)c2ccccc21 (centres undefined)	nt	nt	49	nt	nt	nt	nt	nt	nt	nt	nt
O=C(Cc1cccs1)NC1C(=O)N2C(C(=O)[O-])=C(C[n+]3ccccc3)CSC12 (centres undefined)	?	nt	nt	nt	?	1%	nt	nt	nt	nt	nt
COC(=O)C/C=N/N=C1/NC(=O)/C(=C/C(=O)O)S1	18µM*	7%	-24	0%	nt	nt	0%[10.4 µM]	1%	-10%	-10%	-14%
COc1ccccc1NCC(O)COc1ccc(C(C)(C)C)cc1 (centres undefined)	18µM*	?	-15	-12%	-10%	?	?	9%	-12%	-1%	-12%
CC(C)NCC(=O)Nc1c2c(nc3ccccc13)CCC2	18µM*	-4%	24	-21%	-13%[46.1 µM]	?	9%[10.4 µM]	-7%	2%	3%	12%
COc1ccc(C(=O)N/N=C/c2ccccn2)cc1OC	16µM*	-12%	-39	-5%	17%	-20%	-14%	-4%	1%	0%	1%
Cc1ccc(S(=O)(=O)N2CCN(CCc3ccccc3)CC2)c(C)c1	20µM*	?	-65*	?	-5%	?	-3%	8%	5%	19%	6%
CC(NC(=S)NNS(=O)(=O)c1cccc([N+](=O)[O-])c1)c1ccccc1 (centres undefined)	16µM*	10%	-38	-5%	26%[46.1 µM]	11%[46.1 µM]	12%	12%	3%	15%	26%
Cc1ccc(-n2c(C)cc(/C=C(\C#N)C(=O)Nc3ccc(C)c(C)c3)c2C)cc1	nt	nt	1	0%	12%[46.1 µM]	?	nt	nt	nt	nt	nt
Cc1ccc2nc(-c3cccc(N)c3)[nH]c2c1	-20%	-2%	66	-42%	?	?	nt	nt	nt	nt	nt
S=C(NCc1ccco1)Nc1ccc(Cl)c(Cl)c1	-2%	-26%	-22	nt	-10%	?	nt	nt	nt	nt	nt
S=C(NCCc1ccccc1)Nc1c(Cl)cccc1Cl	10µM*	-11%	18	23%	?	?	-10%[38.3 µM]	-30%	?	?	?
Cc1ccc(C)n1-c1nc(=S)[nH][nH]1	18µM*	nt	38	6%	49%[14.3 µM]	-11%	-3%[10.4 µM]	-8%	2%	-22%	-21%
CN(C)CCCCOc1ccccc1F	20µM*	1%	-27	4%	10%	7%[46.1 µM]	?	9%	4%	11%	-7%
Cc1ccc(OCCOCCN2CCN(C)CC2)c(C(C)(C)C)c1	13µM*	?	-25	-8%	nt	nt	8%	6%	-1%	5%	6%
SMILES	Giardia FBPA inh-1	HCV inhibitor	HCMV antiviral	FMDV inh	Lassa entry inh	MARV entry inh	Giardia growth	Mammal cell tox	Giardia FBPA inh-2	Rabbit aldolase	GAPDH counter
Cc1ccc(C)c(Cn2c(=O)cc(C)c3c(C)nn(C)c32)c1	nt	nt	-11	?	?	nt	nt	nt	nt	nt	nt
CCCCn1c(NS(=O)(=O)c2ccccc2)c(C(=O)OCC)c2nc3ccccc3nc21	0.45µM*	?	?	0%	?	4.6µM*	-7%[38.3 µM]	-5%	?	-25%	40µM*
CCOc1cc(NC(=O)CCl)c(OCC)cc1NC(=O)CCl	-27%	?	?	?	?	?	nt	nt	nt	nt	nt
Oc1[nH]c2ccccc2c1N=NC(=S)N1CCOCC1	18µM*	8.9µM*	nt	?	nt	nt	2%[10.4 µM]	40µM*	10%	0%	-8%
O=S1(=O)CCC(NC(=S)N2CCCCCC2)C1 (centres undefined)	-8%	10%	37	0%	1%	-5%	nt	nt	nt	nt	nt
CCC(NC(=O)NNC(N)=S)(C(F)(F)F)C(F)(F)F	20µM*	16%	29	-7%	-11%	?	17%	9%	6%	3%	7%
CC1CN(C(=S)NC(=O)c2ccc([N+](=O)[O-])cc2)CC(C)O1 (centres undefined)	20µM*	9%	8	9%	8%	-2%[46.1 µM]	5µM*	10%	1%	14%	3%
CCn1nc(C)cc1-c1n[nH]c(=S)n1N	7.1µM*	17%	?	-14%	8%	7%	17%	21%	7%	-3%	14%
COc1ccccc1N1CCN(c2ccc3ccccc3n2)CC1	nt	?	77	14%	?	?	nt	nt	nt	nt	nt
CCN1CCN(CC(=O)Nc2c(OC)cccc2OC)CC1	13µM*	10%	-31	2%	?	4%	7%[10.4 µM]	-1%	-1%	-2%	5%
Cc1ccc(NC(=O)/C=C/c2ccco2)cc1F	nt	nt	0	11%	?	nt	nt	nt	nt	nt	nt
CCN(CC)CCCn1c(=S)[nH]c2ccc(Cl)cc2c1=O	-1%	?	-8	4%	-1%	-5%	nt	nt	nt	nt	nt
CCCCCC[N+](C)(C)CC/C=C1/c2ccccc2Sc2ccc(Cl)cc21	1%	-9%	-7	0%	nt	nt	nt	nt	nt	nt	nt
